Here are results for one compound from PubChem BioAssay AID602448 (National Center for Advancing Translational Sciences (NCATS), 2012).

SMILES strings stand for the structures. Activity calls are given as the source filed them.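 How the source made its calls: active means max inhibition of at least 60%; inconclusive means max inhibition above 30% but below 60%; inactive means max inhibition of 30% or less.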

The target in this assay is Follicle-stimulating hormone receptor (Homo sapiens) (UniProt P23945). As to the kind of experiment: qHTS for antagonists of the Thyroid Stimulation Hormone Receptor: Hit Validation with Follickle Stimulating Hormone Receptor (FSHR). Conditions: FSHR-expressing cells, cAMP HTRF, antagonist counterscreen; hits give high values. The text has this:
The thyroid-stimulating hormone receptor (TSHR) is a member of the 7 trans-membrane-spanning receptor (7TMR) family of cell surface receptors. TSHR-mediated hyperthyroidism is important in thyroid pathology. The development of small molecule antagonists of TSHR may lead to therapeutic approaches for TSHR-mediated hyperthyroidism caused by constitutively activating mutations or stimulating auto-antibodies associated with Graves' disease. Graves' disease is the leading cause of hyperthyroidism and is caused by autoantibodies that stimulate TSHR (TsAbs) causing thyroid growth and unregulated overproduction of thyroid hormones and existing treatments have liabilities (agranulocytosis). In addition, TSHRs are known to be expressed in multiple extrathyroidal tissues including bone, brain, kidney, testis, fat and cells of the immune system but the role of the TSHR in these tissues is not clear. Therefore, TSHR antagonists/inverse agonists could be used as probes of extrathyroidal TSHR function. Finally, TSHR inverse agonists, which are a subclass of antagonists that inhibit agonist-independent (or basal or constitutive) TSHR signaling, could be used to inhibit TSH-independent signaling in patients with recurrent or metastatic thyroid cancer who are receiving thyroid hormone to suppress TSH. […]
In general terms: In qHTS, concentration-response curves come from the screen itself.

Follicle-stimulating hormone receptor (Homo sapiens), sequence (P23945 whole entry, looked up): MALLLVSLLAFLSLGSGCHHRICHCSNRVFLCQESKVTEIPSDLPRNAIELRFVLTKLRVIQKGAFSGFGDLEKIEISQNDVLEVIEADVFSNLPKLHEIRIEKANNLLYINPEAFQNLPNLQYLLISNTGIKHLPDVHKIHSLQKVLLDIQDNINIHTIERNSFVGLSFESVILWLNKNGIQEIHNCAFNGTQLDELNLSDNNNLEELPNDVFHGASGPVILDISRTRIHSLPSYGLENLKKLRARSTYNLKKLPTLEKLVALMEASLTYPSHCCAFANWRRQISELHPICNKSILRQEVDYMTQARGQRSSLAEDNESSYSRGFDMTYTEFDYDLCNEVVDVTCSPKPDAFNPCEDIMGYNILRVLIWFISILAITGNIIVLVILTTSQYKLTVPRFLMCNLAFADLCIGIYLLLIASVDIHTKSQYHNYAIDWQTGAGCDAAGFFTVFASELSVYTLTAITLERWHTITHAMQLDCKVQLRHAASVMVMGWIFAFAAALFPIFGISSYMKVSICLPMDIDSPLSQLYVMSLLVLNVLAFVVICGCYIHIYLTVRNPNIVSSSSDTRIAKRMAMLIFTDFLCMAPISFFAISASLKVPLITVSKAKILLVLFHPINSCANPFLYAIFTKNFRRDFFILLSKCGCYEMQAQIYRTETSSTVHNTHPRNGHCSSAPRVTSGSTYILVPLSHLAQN

Regarding `COC(=O)C1=C(c2ccc(-c3ccccc3)c(F)c2)C[C@@H]2CC[C@H]1N2C(=O)NCCOc1ccccc1`, the max inhibition was 79.5% (active).
